PubChem BioAssay AID1159580 (chemical genetic matrix, 2015)
In all, about 5,500 compounds went through this assay and about 2,000 (36%) were called active. Another 18% or so got no clear call; they are omitted. Cut-off read from the data, not from the text of the source: active = normalized growth mostly below about 0.91 (no sharp cut-off); inconclusive = no clear call, values can overlap the other calls; inactive = mostly above about 0.92. This is one part of the list.

Assay: chemical genetic growth profiling, strain panel (AID 1159580);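 note: tested at 20 µM; growth read once vehicle control cultures reached saturation at 30 °C; 1 = growth at the plate median or of vehicle wells; lower values mean less growth of the strain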
Conditions: S. cerevisiae deletion strains, growth OD

Measured: normalized growth

O=c1[nH]c2cc(Cl)ccc2c(O)c1-c1ccc(Oc2ccccc2)cc1
inactive: locus YAL040C, strain CLN3, active compounds read low 1 | locus YCL061C, strain MRC1 (second series), active compounds read low 0.993 | locus YDR150W, strain NUM1, active compounds read low 0.992 | locus YDR363W, strain ESC2, active compounds read low 1 | locus YER002W, strain NOP16, active compounds read low 1.01 | locus YGR078C, strain PAC10, active compounds read low 1.01 | locus YJR075W, strain HOC1, active compounds read low 0.987 | locus YMR263W, strain SAP30, active compounds read low 0.999 | locus YMR307W, strain GAS1, active compounds read low 0.983 | locus YNL128W, strain TEP1, active compounds read low 1.02 | locus YNL153C, strain GIM3, active compounds read low 1.03 | locus YNL175C, strain NOP13, active compounds read low 1 | locus YNL197C, strain WHI3, active compounds read low 1.01 | locus YNL224C, strain SQS1, active compounds read low 1 | locus YNL322C, strain KRE1, active compounds read low 0.988 | locus YOR083W, strain WHI5 (second series), active compounds read low 0.99 | locus YPL055C, strain LGE1, active compounds read low 1.01

O=C(O)c1cc(O)c2c(c1)[C@@H]([C@@H]1c3cc(C(=O)O)cc(O)c3C(=O)c3c(O[C@H]4O[C@H](CO)[C@@H](O)[C@H](O)[C@H]4O)cccc31)c1cccc(O[C@H]3O[C@H](CO)[C@@H](O)[C@H](O)[C@H]3O)c1C2=O
inactive: locus YHR030C, strain SLT2, active compounds read low 1.09 | locus YHR079C, strain IRE1, active compounds read low 1.08 | locus YJL095W, strain BCK1, active compounds read low 1.02 | locus YJR066W, strain TOR1, active compounds read low 1 | locus YLR113W, strain HOG1, active compounds read low 1.06 | locus YNL183C, strain NPR1, active compounds read low 1.02 | locus YOR231W, strain MKK1, active compounds read low 1.05 | locus YPL256C, strain CLN2, active compounds read low 1.08
